Assay outcomes deposited in PubChem by University of Pittsburgh Molecular Library Screening Center.
HIV RNase H inh-1: blocks HIV-1 RNase H cleavage of RNA/DNA duplex | P04585 | actives 1.9% (n = 65,000) | inhibition, % at 10 µM | RT-RNase H RNA/DNA duplex cleavage, fluorescence; in the data active means inhibition above about 50%
HIV RNase H inh-2: confirmation of HIV-1 reverse transcriptase RNase H inhibitors; Recombinant RT RNase H, fluorescent RNA/DNA duplex cleavage; AID 651; actives 39% (n = 1,000); shares compounds with HIV RNase H inh-1; inhibition, % at 10 µM; in the data active means inhibition above about 48%; inconclusive means no clear call, values can overlap the other calls
* marks the source's active call; other numbers are inactive results; ? = inconclusive. The full list was thinned out, with hits kept by preference.

SMILES | HIV RNase H inh-1 | others
CN1C(=O)c2c(sc3c2CCCC3)NC1c1ccccc1O (centres undefined) | 52*
O=C(O)C1C2C=CC(C2)C1C(=O)NCCc1cccc(Cl)c1 (centres undefined) | 0
C[C@H]1C[C@@H]2[C@H]([C@@H](O)C[C@@]3(C)[C@H]2CC[C@]3(O)C(=O)CO)[C@@]2(C)C=CC(=O)C=C12 | -9
CNC(=O)C1CC(=O)N(Cc2ccc3c(c2)OCO3)C(=Nc2ccc(OC)cc2)S1 (centres undefined) | -10
COc1cc(C(=O)Nc2nnc(-c3sccc3C)s2)cc(OC)c1OC | 4
O=c1c2[nH]c3ccccc3c2ncn1CCN1CCOCC1 | 1
CCN1C2=C(C(=O)CCC2)C(c2ccc(O)cc2)C2=C1CCCC2=O | 4
O=c1cnn(-c2ccccc2)c(-c2ccccc2)c1 | -20
O=C(NCCSCc1ccco1)Nc1ccccc1 | -12
CC(NC(=O)CNC(=O)OCc1ccccc1)C(=O)N1CC(O)CC1C(=O)OCc1ccccc1 (centres undefined) | 66* | HIV RNase H inh-2=39
COCc1cc(=O)[nH]c(Nc2nc3ccccc3o2)n1 | 0
NC(=O)C1CCN(C(=O)c2ccc(CS(=O)(=O)c3c(Cl)cccc3Cl)o2)CC1 | 0
Cn1c(=O)oc2cc(S(=O)(=O)Nc3cccc4c3CCCC4)ccc21 | -9
CC(=O)Nc1nc2n(n1)C(c1ccccc1)C=C(c1ccccc1)N2 (centres undefined) | -5
Nc1ccc2nc(-c3ccc(Cl)cc3)[nH]c2c1 | 3
COc1ccccc1NC(=O)Nn1cnnc1 | -11
COC(=O)[C@H](CCSC)NC(=O)Nc1cc(C)ccc1C | -5
O=C(c1cccc2ccccc12)N1CCN(CC2CC=CCC2)CC1 (centres undefined) | -1
CC12CCC(C(=O)N3CCc4ccccc43)(CC1=O)C2(C)C (centres undefined) | -13
CCOc1cc2[nH]c(=O)n(CCCCC(=O)NC3CCCCCC3)c(=O)c2cc1OCC | -5
O=C(CSCC(=O)NCc1ccco1)NCc1ccco1 | -11
CC(=O)Nc1ccc(S(=O)(=O)NCC2CCC(C(=O)NCCC(C)C)CC2)cc1 (centres undefined) | 1
Cc1ccc(NC(=O)C2C3C=CC4(CN(Cc5cccnc5)C(=O)C24)O3)cc1F (centres undefined) | 1
CCCCN(CC)S(=O)(=O)c1ccc(C(=O)Nc2nnc(-c3cccs3)o2)cc1 | 74* | HIV RNase H inh-2=?
CC1=Nn2c(nnc2-c2n[nH]c3c2CCC3)SC1 | -5
SMILES | HIV RNase H inh-1 | others
CCOC(=O)N1CCN(C(=O)c2ccc(Cn3c(=S)[nH]c4cc5c(cc4c3=O)OCO5)cc2)CC1 | -3
CCOC(=O)c1sc(NC(=O)CSc2nnc3c4ccccc4n(CC)c3n2)nc1C | 74* | HIV RNase H inh-2=42
Cc1nn(CCC#N)c2c1P(=S)(N1CCCC1)OC(c1ccc(F)cc1)=N2 (centres undefined) | 91* | HIV RNase H inh-2=72*
N#CC1=C(N)OC(c2ccccc2)=C(C#N)C1c1ccc2c(c1)OCO2 (centres undefined) | -13
S=C(Nc1ccccn1)c1ccccn1 | 73* | HIV RNase H inh-2=68*
C=CCn1c(=S)[nH]c2ccccc2c1=O | -27
CCOCCCn1c(=N)c(C(N)=S)cc2c(=O)n3cccc(C)c3nc21 | 10
CCOC(=O)Cc1csc(-n2sc3ccccc3c2=O)n1 | 97* | HIV RNase H inh-2=67*
CCCCN1C(=O)c2ccc(C(=O)NC3=NCCS3)cc2C1=O | -7
CC(=O)NC(CCS(C)(=O)=O)C(=O)Nc1cccc(C(C)=O)c1 (centres undefined) | -70
O=C(C1CCC(N2C(=O)C3CC=CCC3C2=O)CC1)N1CCCCC1 (centres undefined) | -11
O=C(OCN1C(=O)c2ccccc2C1=O)C1CCCCC1 | -30
Cc1ccc(Cn2nc(C)c(NC(=O)c3cc(-c4ccco4)on3)c2C)cc1 | -3
O=S1(=O)C=C(Sc2nnc(-c3ccccc3)o2)c2ccccc21 | 65* | HIV RNase H inh-2=21
Cc1ccc(C2N(c3cccc(Cl)c3)C(=O)C3CCCN32)o1 (centres undefined) | -19
O=C(NC1CCS(=O)(=O)C1)OC1CCCCC1 (centres undefined) | 3
Cc1ccc(-c2nnc3sc(C4COc5ccccc5O4)nn23)cc1 (centres undefined) | -12
CCCCN(C)CCCNC(=O)Cn1c(=O)sc2ccccc21 | -10
O=c1cc(NCc2ccco2)c2ccccc2o1 | -1
CCOc1ccc2nc3c(cc2c1)CN(CCCO)C(=NCCOC)S3 | 3
CCn1cc(C(=O)O)c(=O)c2cnc(N3CCN(C(=O)Nc4cccc5ccccc45)CC3)nc21 | 1
N#Cc1cc2c(=O)n3ccccc3nc2n(Cc2cccnc2)c1=O | -17
O=C(CSc1nnnn1-c1ccc2c(c1)OCCO2)N1CCc2ccccc21 | 1
COc1ccccc1NS(=O)(=O)c1cc(Cl)ccc1OC | -82
CCOC(=O)c1cc2sc(C)cc2n1CC(=O)Nc1cccc(C)c1C | -4
SMILES | HIV RNase H inh-1 | others
C=CCOC(=O)C1=C(C)OC(N)=C(C#N)C1c1ccccc1F (centres undefined) | 4
COc1ccc(N2C(=O)C3CCCN3C2c2ccccc2)cc1Cl (centres undefined) | -10
c1csc(-c2nn3c(Cn4nnc5ccccc54)nnc3s2)c1 | -48
COC(=O)c1sccc1NC(=O)c1ccc(Br)o1 | -32
c1ccc(Cc2nnc3sc(C4COc5ccccc5O4)nn23)cc1 (centres undefined) | 70*
C=C1CC2C=C(NC(C)=O)CC(C1)C2 (centres undefined) | 0
CCOC(=O)c1cn(CC(=O)Nc2ccc3c(c2)OCCO3)nn1 | -6
Cc1cccc(-c2nsc(SCC(=O)N3CCCC3)n2)c1 | 79* | HIV RNase H inh-2=34
COC(=O)CN1CCN(C(=O)c2ccc(F)cc2)c2ccccc2C1 | -17
O=C(O)c1cc(-c2ccco2)nc2ccccc12 | 81* | HIV RNase H inh-2=31
CCn1c(NC(=O)Nc2ccccc2OC)nc2ccccc21 | 13
COc1ccc(/C(O)=C2\C(=O)C(=O)N(CCCN(C)C)C2c2ccccc2F)cc1Cl (centres undefined) | -8
COc1cc(OC)c(C2CC(=O)N3CN(c4ccccc4C)CSC3=C2C#N)cc1OC (centres undefined) | 77* | HIV RNase H inh-2=72*
COC(=O)c1ccc(Cn2cnc3c(sc4nc(N5CCOCC5)c5c(c43)CCCC5)c2=O)o1 | 64* | HIV RNase H inh-2=?
CCN(CCNC(=O)CS(=O)(=O)Cc1nc(-c2cccc(OC)c2)oc1C)c1ccccc1 | 4
Cc1ccccc1NC(=O)CCC(=O)OCCCC(F)(F)C(F)(F)F | -9
O=C(NCc1ccc2c(c1)OCO2)Oc1ccccc1 | -18
O=C(CN(C(=O)CCC(=O)Nc1nccs1)c1ccc(F)c(Cl)c1)NCc1ccco1 | -1
CC1(CC(=O)O)C(=O)N=C2C=CC=CN21 (centres undefined) | -2
COC(=O)c1ccc(CNC(=O)CSc2nc3sc(C)c(C)c3c(=O)n2C)o1 | -7
COC(=O)c1c(NC(=O)c2ccc(Br)o2)sc(C)c1C | 74* | HIV RNase H inh-2=1
CCOC(=O)N1CCN(C(=O)CCSCCc2ccncc2)CC1 | -17
COC(=O)c1ccc(CC(=O)c2c(C)cc(O)cc2O)o1 | -11
c1ccc(Cc2nnc3sc(-c4ccncc4)nn23)cc1 | 93* | HIV RNase H inh-2=66*
CCOC(=O)Cc1nnc(Nc2cccc(O)c2)c2ccccc12 | -6
Cc1ccc(N2C(=O)c3sc4nnc(C)c(=O)n4c3C2=O)cc1 | 0
O=C(c1cc2nc3c(c(C(F)(F)F)n2n1)CCc1ccccc1-3)N1CCN2CCCC2C1 (centres undefined) | -24
COCCNS(=O)(=O)c1ccc(SC)cc1 | -8
COc1cc(OC)c(C2C(C#N)=C(N)OC3=C2C(=O)CC(C)C3)cc1OC (centres undefined) | 3
